{
  "source": "the supplement of paper PMC6555819",
  "data": [
    {"system": "LXRb:RXRa (NR concentration 270 nM, RXRa partner concentration 90 nM)", "assay": "PBM binding z-score (relative to random genomic background probes); higher = stronger binding; sequences stand for … in GC…GCGATTGACAGCGTAGAATGAAGG", "description": "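Protein-binding microarray (Agilent 4x180K custom design, double-stranded 60-nt probes: 5' GC cap, 34-nt variable region, 24-nt constant primer region; full probe sequence given). Purified or IVT nuclear receptor:RXRα heterodimers (3:1 NR:RXRα, mostly 270:90 nM) or homodimers were incubated for 1 h in PBS with 2% milk and no ligand, then detected with Alexa488 antibodies. Fluorescence from o1-orientation probes (~5 replicates averaged) was converted to z-scores against 500 random hg19 background probes. Variable regions are seed direct-repeat (DR0–DR5) sites, all their single-nucleotide variants and half-site ablations.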", "values": [
      {"sequence": "TTACCAAGGTCAAGGTCGTTGATCCCTCTGTAGA", "PBM binding z-score": 5.02},
      {"sequence": "GCTGCTAGGTCAACTGATGGTCACCTAAAGCTCG", "PBM binding z-score": 2.31},
      {"sequence": "CCTACTGGGCCTAAGGTCATTGATTCCAATGCTC", "PBM binding z-score": 3.36},
      {"sequence": "CCTGCGAGGTCATGGTCAGCTAATCTACAGTATG", "PBM binding z-score": 4.6},
      {"sequence": "CGTCCAAGGTCATATGAGGTCAGTGAAGACAGAT", "PBM binding z-score": 6.58},
      {"sequence": "CCTACTGGACCAAGGTCATTGATCAGTCAAAGCA", "PBM binding z-score": 3.46},
      {"sequence": "GCTAGTTGGTCAGTAAAATGTCACACACCGGTCG", "PBM binding z-score": -0.14},
      {"sequence": "GATACAGGGTCGGCTAGAGGCCAGAGTATGGAAA", "PBM binding z-score": 0.129},
      {"sequence": "CTATGTAGGTTAAGGGAGTCATTCAGTTTGAAAG", "PBM binding z-score": 0.642},
      {"sequence": "TAGCCTAGTTCATGCGGGCCAGTATAGTGTCGGC", "PBM binding z-score": -0.398},
      {"sequence": "AGAATGAGGTCATACGTAGATCAGGGAAGAAAGT", "PBM binding z-score": 5},
      {"sequence": "AATACAGGGTCATCTTAGGCCAGAGTACGCACAG", "PBM binding z-score": 5.12},
      {"sequence": "CCTTACGGGTCAAGGTTATAGCCCGGGTGGTACG", "PBM binding z-score": 2.84},
      {"sequence": "CGAACGAGGTCATCCAGGACAGTGAATACATTGA", "PBM binding z-score": 5.42},
      {"sequence": "AGTCAAAGTTGAGGACGAGGTAACGTAAAGCACG", "PBM binding z-score": -0.0986},
      {"sequence": "CCTACTGGGCCAAAGAGGTCATTGATGCCGATAA", "PBM binding z-score": 3.65},
      {"sequence": "TCTTGTAGATCAATAGAAGTTAAGAAAGTGCGCT", "PBM binding z-score": 0.436},
      {"sequence": "CGAACTAGGTCGTCCAGGACAGTGAATACATTGA", "PBM binding z-score": 0.123},
      {"sequence": "ACTTAAGGGTCAACGAGGTTATAGCACGCGTATA", "PBM binding z-score": 5.33},
      {"sequence": "GCTGCTAGGTCAACTGATGGTCATCTAAAGCTCG", "PBM binding z-score": 2.18},
      {"sequence": "CCTACTGGGCCAAAGGTGATTGATTCCAATGCTC", "PBM binding z-score": 0.206},
      {"sequence": "AGTCAAAGTTCAGGACGAGGTAACGTTAAGCACG", "PBM binding z-score": 1.77},
      {"sequence": "CGTCCGAGGTCATAGGAGGTCAGTGAAGACAGAT", "PBM binding z-score": 6.8},
      {"sequence": "GTTACAGGGTCAAGGCCAGAGTACGCGTATTGAT", "PBM binding z-score": 3.64},
      {"sequence": "CGAACTAGGTCACCCAGGACAGTGAATACATTGA", "PBM binding z-score": 1.93},
      {"sequence": "CCTACGGGGCCACGAAAGGTCATTGATTCAGTGA", "PBM binding z-score": 5.02},
      {"sequence": "TCTAGTTGGTCACGGAGGTCACAAACGACGGGTA", "PBM binding z-score": 3.15},
      {"sequence": "CGTCCAAGGTCAATGCTAGATCAGTGAAAGCATT", "PBM binding z-score": 3.56},
      {"sequence": "CAAACTAGGTCACAGTGGTCAAAGTCCGTGCGTA", "PBM binding z-score": 2.4},
      {"sequence": "AGTCAAAGTGCATCTAGGTAACGTAAGATATGCT", "PBM binding z-score": 0.11},
      {"sequence": "AGAATGGGGTTATACGTAGATCAGGGAAGAAAGT", "PBM binding z-score": 4.38},
      {"sequence": "ACGCGGAGGACAAAGGTCAGAGCTACGCCAGTGA", "PBM binding z-score": 3.19},
      {"sequence": "AGAATGAGGTTAAGTTCAGGGAAACAGAATACAT", "PBM binding z-score": 2.78},
      {"sequence": "CGTCAAAGGTCAGCAGGTCAGTGAAAGCGACGTG", "PBM binding z-score": 4.97},
      {"sequence": "TAGCCTAGGGCATTCAGGGGCCAGTATAGAAAGC", "PBM binding z-score": -0.231},
      {"sequence": "CCTACTGGTCCAAGGTCATTGATCAGTCAAAGCA", "PBM binding z-score": 3.52},
      {"sequence": "CCTACTGGGCCAAAAAGGTCATTGATGCCGATAA", "PBM binding z-score": 3.74},
      {"sequence": "TCTTGTAGATCGATAGAGGTTAAGAAAGTGCGCT", "PBM binding z-score": 1.52},
      {"sequence": "CCTTACGGGTCACGAGGTCATAGCACGACGAGCG", "PBM binding z-score": 5.05},
      {"sequence": "ATATGTAGGTTAGCTGGGGTCCTTCAGACTAGGC", "PBM binding z-score": 0.853}
    ]}
  ]
}
